Laboratory results published in PubChem BioAssay AID720706 (Broad Institute, 2013).
About 5,500 (1.6%) of roughly 350,000 compounds were called active.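 How the source made its calls: active means significant combined selectivity score with lowered wild-type GFP, culture density cut under 30%, mutant RFP and density less affected; inactive means any of these conditions unmet.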 The entries come from a sample that favours actives as a whole.

Test: reduced GFP signal of wild-type E. coli, primary screen, bacterial rRNA inhibitor project, GFP/RFP fluorescence, OD600, single point (AID 720706)
Conditions: E. coli WT GFP vs humanized-ribosome RFP mutants, 24 h; GFP signal change (wild-type ribosome): stronger effect = lower value, DMSO median 0, no signal -100; OD600 change: measured here: OD600 growth, DMSO median 0, no signal -100; RFP signal change: measured here: RFP humanized mutant strains, DMSO median 0, no signal -100, concentration not given here

| SMILES | GFP signal change (wild-type ribosome) | OD600 change [%] | RFP signal change [%] |
| --- | --- | --- | --- |
| Cc1ccc(C(=O)NN(CCC#N)C2=NS(=O)(=O)c3ccccc32)cc1 | 11% (inactive) | 11 | 1.04 |
| O=C(CCCN1CCc2[nH]c3ccc(F)cc3c2C1)c1ccc(F)cc1 | -28.2% (active) | -21.9 | 3.29 |
| CCC(=O)N1[C@@H](CO)[C@@H](c2ccccc2)C12CN(C(=O)c1cnccn1)C2 | -1.97% (inactive) | -9.38 | 1.42 |
| C=CCNC(=S)N1CCc2[nH]c3ccccc3c2C1 | 1.71% (inactive) | -2.66 | 1.19 |
| CN(C)CCCN(C(=O)c1ccc(S(=O)(=O)N2CCCCCC2)cc1)c1nc2cc3c(cc2s1)OCCO3 | -30% (active) | -20.1 | 0.23 |
| CC(C)(C)[S@](=O)N1Cc2cc(C(=O)N[C@@H]3CCN(Cc4ccccc4)C3)nc(-c3cccc(-c4ccncc4)c3)c2[C@@H]1CCO | 1.13% (inactive) | 9.43 | -4.39 |
| Cc1ccc(S(=O)(=O)N(C)C[C@H]2Oc3c(NS(=O)(=O)c4cn(C)cn4)cccc3C(=O)N([C@@H](C)CO)C[C@H]2C)cc1 | 4.44% (inactive) | 5.92 | -0.801 |
| O=C(Cc1ccc(Cl)cc1)NC(=S)Nc1ccccc1O | 6.71% (inactive) | -1.88 | 5.02 |
| Cc1ccccc1NC(=O)c1cc(S(=O)(=O)Nc2cccc(C(=O)O)c2)ccc1Cl | 9.89% (inactive) | 8.39 | -0.677 |
| COc1ccc(/C=C/C(=O)Nc2ccc(C34CC5CC(CC(O)(C5)C3)C4)cc2)cc1OC | -3.43% (inactive) | -9.24 | 7.24 |
| Cc1ccccc1OS(=O)(=O)c1cccc([N+](=O)[O-])c1 | -22.9% (active) | -15.1 | -4.54 |
| Cc1cc(-c2ccc(C)c(S(=O)(=O)NC(C)Cc3ccco3)c2)on1 (stereo unspecified) | -34.9% (active) | -21.1 | 0.997 |
| CO[C@@H]1CN(C)C(=O)c2ccc(NS(C)(=O)=O)cc2OC[C@@H](C)N(C(=O)C2CCOCC2)C[C@@H]1C | 2.81% (inactive) | -0.862 | -0.242 |
| O=C(C1CCC1)N1CC(=O)N2[C@@H](CO)[C@@H](c3ccc(C#Cc4cccc(F)c4)cc3)[C@@H]2C1 | -59.7% (inactive) | -79.3 | -12.2 |
| COc1ccccc1-c1cnc2c(c1)C(=O)N([C@@H](C)CO)C[C@@H](C)[C@@H](CN(C)C(=O)c1cccnc1)O2 | 4.96% (inactive) | -0.255 | -1.54 |
| CCC(C)N(C)C1CCN(C(=S)Nc2ccc(OC)cc2)CC1 (stereo unspecified) | 6.68% (inactive) | -2.86 | -3.62 |
| Cc1ccc(S(=O)(=O)N2CC(=O)Nc3ccccc32)cc1C | -32.4% (active) | -6.68 | 4.37 |
| O=C(Nc1ccccc1N1CCN(C(=O)c2ccccc2)CC1)c1ccco1 | -8.24% (inactive) | -9.77 | -0.948 |
| COc1ccc(-c2cc3nc(NCCOc4ccccc4)ccn3n2)cc1 | -7.79% (inactive) | -16.3 | 16.5 |
| O=C(NCc1ccc2c(c1)OCO2)c1sccc1Br | -28% (active) | -4.74 | 4.92 |
| O=C(Nc1cccc([N+](=O)[O-])c1)N1CCc2ccccc2C1 | -21.9% (active) | -13.6 | -7.36 |
| Cc1nnc(N/N=C/c2ccccn2)[nH]c1=O | -26% (active) | 6.61 | 2.3 |
| O=C(C[C@H]1C[C@H]2c3cc(NC(=O)Nc4ccc(C(F)(F)F)cc4)ccc3O[C@H]2[C@@H](CO)O1)NCc1cccnc1 | 3.1% (inactive) | 2.56 | -0.972 |
| COCCn1c(=O)[nH]c(=O)c2cc(C(=O)c3cc(OC)ccc3O)cnc21 | -0.725% (inactive) | -0.37 | 12.8 |

| SMILES | GFP signal change (wild-type ribosome) | OD600 change [%] | RFP signal change [%] |
| --- | --- | --- | --- |
| C=CCOC(=O)C1=C(C)NC(C)=C(C(=O)OCC=C)C1c1cccs1 | -17.1% (active) | -4.32 | 3.89 |
| CN1c2ccc(Br)cc2[C@H]2[C@H](CCN2S(=O)(=O)c2ccc(F)cc2)[C@@H]1CO | -56.1% (inactive) | -75.9 | -12.6 |
| CCCNC(=O)C[C@@H]1CC[C@H]2[C@@H](COc3ccc(NC(=O)C4CCCC4)cc3C(=O)N2C)O1 | 2.97% (inactive) | 3.62 | 0.145 |
| CC(C)NC(=O)Nc1ccc2c(c1)C(=O)N([C@@H](C)CO)C[C@H](C)[C@@H](CN(C)Cc1ccc(C(=O)O)cc1)OCCCC[C@H](C)O2 | -0.801% (inactive) | 3.15 | -0.195 |
| CC(C(=O)NC1CCS(=O)(=O)C1)N1C(=O)/C(=C/c2ccc(Cl)cc2)SC1=S (stereo unspecified) | -21.1% (active) | -15.7 | 1.14 |
| O=C(NCCc1c[nH]c2ccccc12)C1CCN(Cc2ccc(Br)cc2)CC1 | -52.8% (inactive) | -78.6 | -12.4 |
| CCN(CC)S(=O)(=O)c1cc(C(=O)Nc2cc(S(=O)(=O)N3CCOCC3)ccc2N2CCCC2)ccc1F | -10.4% (inactive) | -14.8 | 1.19 |
| CCNC(=O)[C@H]1[C@H](CO)[C@H]2Cn3c(cccc3=O)[C@@H]1N2Cc1cc(F)ccc1F | 0.156% (inactive) | 3.74 | 1 |
| C[C@@H]1CN([C@H](C)CO)C(=O)c2cc(NC(=O)Nc3ccccc3)ccc2O[C@@H](C)CCCCO[C@@H]1CN(C)S(=O)(=O)c1ccc(F)cc1 | 1.72% (inactive) | -2.21 | -3.62 |
| O=C(CCc1ccccc1F)N1CCN(c2ccccc2)CC1 | -5.11% (inactive) | -5.09 | -0.63 |
| CN(C(=O)CN1C(=O)/C(=C/c2ccc(Cl)cc2)SC1=S)C1CCS(=O)(=O)C1 (stereo unspecified) | 15.8% (inactive) | 11 | 0.337 |
| Cc1cc(C)c2c(-c3ccc(F)cc3)c(C#N)c(=O)n(C)c2n1 | 2.75% (inactive) | 5.62 | -1.52 |
| Oc1c(Br)cc(/C=N/NC(=S)NCC2CCCO2)cc1Br (stereo unspecified) | -32.6% (active) | -2.28 | 0.247 |
| COc1cccc(C(=O)NCCSc2ccc(Br)cc2)c1 | -49.8% (inactive) | -75.8 | -16.7 |
| CCn1c(SCC(=O)Nc2cc(C)c(Cl)cc2OC)nnc1-c1ccco1 | -38.4% (inactive) | -53.5 | -9.88 |
| C[C@H](CO)N1C[C@H](C)[C@H](CN(C)Cc2ccc3c(c2)OCO3)Oc2c(NS(=O)(=O)c3ccccc3)cccc2C1=O | -1.49% (inactive) | 3.3 | -2.6 |
| O=C(CSc1nnnn1-c1ccc(O)cc1)c1ccc(F)cc1 | -23.8% (inactive) | -18.1 | -2.43 |
| CC(=O)N1N=C(c2ccccc2)OC1c1cccnc1 (stereo unspecified) | 9.41% (inactive) | -5.18 | -3.3 |
| C=CCc1c(C)nc2cc(-c3ccccc3)[nH]n2c1=O | -6.23% (inactive) | -4.26 | -2.25 |
| O=C(COC(=O)c1ccc([N+](=O)[O-])o1)NC12CC3CC(CC(C3)C1)C2 | -30.1% (active) | 9.91 | 3.52 |
| O=C(Nc1cccc(-n2cnnn2)c1)c1cccnc1 | 1.1% (inactive) | 2.52 | 0.952 |
| COc1ccccc1NC(=O)N[C@H]1CC[C@@H](CCn2cc(C3(O)CCCC3)nn2)O[C@@H]1CO | -0.097% (inactive) | 0.829 | -2.3 |
| CCn1ccnc1CN(C)C(=O)c1cc(COc2ccc(Cl)cc2OC)on1 | 2.1% (inactive) | 0.213 | -1.68 |
